PubChem BioAssay (NCI)
The panel holds about 83,000 compounds, 20% with a hit somewhere; the sample as a whole holds those more often.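 Growth was measured after 48 h exposure to one concentration of compound in 96-well plates. Values under 10 count as active.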 Unmarked numbers belong to inactive results. Activity calls are given as the source filed them.

tested on: MDA-MB-468 breast; assay: NCI-60 one-dose screen, 48 h (100 = growth as untreated, 0 = no growth, -100 = all killed); conditions: 10 µM unless noted

| Structure (SMILES) | growth |
| --- | --- |
| COc1ccc(Cn2c(Br)c3c(c2-c2cc(OC)c(OC)c(OC)c2)CCc2sc(NC(=O)c4ccc(OC)cc4)nc2-3)cc1 | 98.8% |
| O=NN(CC(=O)N/N=C/C=C\c1ccccc1)CC(=O)N/N=C/C=C/c1ccccc1 | 91.1% |
| COc1ccc(S(=O)(=O)n2c3ccccc3n3ncc(-c4nnc(C)o4)c23)cc1 | -19.5% (active) |
| c1ccc(-c2nc(N3CCOCC3)c3c4c(sc3n2)CCCCC4)nc1 | 65.7% |
| COc1cc(OC)cc(-c2n/c(=C\c3c(O)[nH]c4ccc(OC)cc34)cc3c2=Nc2ccccc2-3)c1 | 88.4% |
| Fc1cc(C(F)(F)F)ccc1-c1cncnc1NC1CCCCCC1 | 82.4% |
| Cc1ccc(CS/C(=C\c2ccc([N+](=O)[O-])cc2)C(=O)c2ccc(F)cc2)cc1 | 81.1% |
| Cc1cnc(C(=O)NNc2nc3sc4c(c3c(=O)n2C)C(C)CCC4)cn1 (stereo not given) | -28% (active) |
| Oc1c(I)cc(-c2nc3ccccc3s2)cc1CN(Cc1ccccn1)Cc1ccccn1 | -11.4% (active) |
| Cc1nccc2c3ccc(OCc4cn(-c5ccc(Br)cc5)nn4)cc3n(CC(C)C)c12 | 5.61% (active) |
| CCOC(=O)c1ccc(NC(=O)CCCN(CC)CC)cc1 | 115% |
| CCOc1cc(NC(=O)c2ccccc2)c(OCC)cc1N | 112% |
| CC1=C2C(=C[C@@](C)(CO)[C@@H]2OC(=O)N(C)CCN(C)C(=O)OC(C)(C)C)C(=O)[C@](C)(O)C12CC2 | -10.1% (active) |
| S=C1SCN(Cc2ccccc2)CN1Cc1ccco1 | 31.9% |
| COc1ccc(C(=O)Nn2c(NCC(=O)N3c4ccccc4Sc4ccccc43)nnc2-c2ccc(O)cc2)cc1 | 107% |
| COC(=O)[C@]12CC[C@@H](C)[C@H](C)[C@@H]1C1=CC[C@@H]3[C@@]4(C)C(C=O)=C[C@@](C)(CO)[C@@H]4[C@H](O)C[C@@]3(C)[C@]1(C)CC2 | -12% (active) |
| O=C1/C(=C/c2ccc(Cl)cc2)N=C(c2ccccc2)N1CCc1cccs1 | 72.4% |
| OC(COc1cccc2ccccc12)CN1CCN(c2ccccc2)CC1 (stereo not given) | 77.6% |
| COc1cccc(-c2nn(-c3ccccc3)cc2-c2ccnc(NCCNC(=O)c3ccccc3)c2)c1 | 47.7% |
| O=C(O)CSCc1nc2ccccc2[nH]1 | 118% |

| Structure (SMILES) | growth |
| --- | --- |
| COc1ccc(/C(C)=N/NC(=O)c2ccc(S(C)(=O)=O)cc2)cc1OC | 95.7% |
| N#CCC1CCCC1 | 97.4% |
| COc1cc(C(=O)Nc2cc3c(cc2Oc2cc(C)cc(C)c2)C(=O)N(C)[C@@H](CC(=O)N(C)O)C(=O)N3)c(Br)c(OC)c1OC | -41.6% (active) |
| C[C@]12CC[C@@H]3c4ccc(OCC(=O)O)cc4CC[C@H]3[C@@H]1CCC2=O | 113% |
| O=Nc1c(O)ccc2ccccc12.O=Nc1c(O)ccc2ccccc12.O=Nc1c([O-])ccc2ccccc12.[Fe+3] | 106% |
| COc1ccc(/C=N/C2=C(C#N)C(c3ccccc3)c3ccc4ccccc4c3O2)cc1 (stereo not given) | 17.9% |
| NC(=S)Cc1ccccc1 | 89.8% |
| COc1cc(-c2cc(/C=C/C(C)=O)[nH]n2)cc(OC)c1OC | 54.5% |
| CC1(C)C(=O)/C(=C\c2ccc(C(F)(F)F)cc2)C[C@]2(C)[C@H]3CC[C@@H]4[C@H]5[C@H](C(=O)/C=C/c6ccc(C(F)(F)F)cc6)CC[C@]5(CO)CC[C@@]4(C)[C@]3(C)CC[C@@H]12 | 104% |
| COc1ccc(Cn2cc(C(=O)N=Nc3c(O)[nH]c4c(Cl)cccc34)nn2)cc1 | 98.6% |
| COc1cc(NC(=O)c2sc3nc4c(cc3c2N)C(O)CCC4)cc(OC)c1 (stereo not given) | 54% |
| COc1cc(C2CC(c3cc(OC)c(OCCCOc4ccc(-n5c(/C=C/c6ccccc6)nc6ccccc6c5=O)cc4)c(OC)c3)=NO2)cc(OC)c1OC (stereo not given) | 104% |
| COc1ccc(-c2nc3ccc(-c4nnc(SCC(=O)Nc5ccc(C(=O)/C=C/c6ccccc6)cc5)o4)cc3[nH]2)cc1OC | 104% |
| CCCCCCCCCCN=C(c1ccc(N(C)C)cc1)c1ccc(N(C)C)cc1 | -8.69% (active) |
| COc1cc(Nc2c(C#N)cnn3cc(-c4cnn(CC(C)(C)O)c4)cc23)ccc1Cl | 65.1% |
| CCC(=O)Oc1cc(Cl)c(Cl)cc1Cl | 113% |
| O=C1C=C[C@H](O)[C@@]2(CO)O[C@@H]12 | 54.5% |
| CCCCCCCCCCOC(C)=O | 110% |
| CC(C)(C)CC(C)(C)n1nnnc1C(NC12CC3CC(CC(C3)C1)C2)c1ccccc1 (stereo not given) | 65.7% |
| COc1cc(/C=C2\CN(C)CC3=C2Nc2nc(SC)[nH]c(=O)c2C3c2cc(OC)c(OC)c(OC)c2)cc(OC)c1OC (stereo not given) | 39.5% |
